# Tests used:
# Assay in all cases: DAPPL (digital affinity profiling via proximity ligation, sequencing); 10 mM Tris-HCl pH 7.5, 50 mM NaCl, 1 mM DTT, 4% glycerol, room temperature, 30 min; GST-TFs on glutathione beads, 16-mer random dsDNA library, 0.1% formaldehyde crosslink after washing; high values mean tight binding
# [1] = molecular target: T1, FLI1 (Homo sapiens, UniProt Q01543 1-452); conditions: protein: recombinant; tags: N-terminal GST; dsDNA, one strand shown
# T1 sequence: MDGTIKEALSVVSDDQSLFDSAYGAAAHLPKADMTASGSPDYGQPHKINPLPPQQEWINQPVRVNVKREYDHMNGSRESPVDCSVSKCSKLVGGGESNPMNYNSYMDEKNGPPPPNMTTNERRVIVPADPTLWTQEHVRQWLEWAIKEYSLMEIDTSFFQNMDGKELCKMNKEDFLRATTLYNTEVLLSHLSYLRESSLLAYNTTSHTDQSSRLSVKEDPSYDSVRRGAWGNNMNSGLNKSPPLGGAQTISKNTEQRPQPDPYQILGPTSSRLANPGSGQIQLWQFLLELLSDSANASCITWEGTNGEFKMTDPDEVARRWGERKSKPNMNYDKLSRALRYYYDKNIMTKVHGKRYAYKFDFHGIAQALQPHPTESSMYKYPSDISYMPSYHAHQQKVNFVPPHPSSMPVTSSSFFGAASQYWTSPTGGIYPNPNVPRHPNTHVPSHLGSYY
# Procedure, shortened: (§1)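 Binding signal is defined as a hexamer's read frequency for one factor over its frequency for the tag-only sample. To obtain reads, GST-fused human transcription factors were expressed in yeast, captured on glutathione beads, barcoded with DNA and pooled with that sample. Pools met 200 nmole of a 16-mer random double-stranded DNA library in Tris/NaCl/DTT/glycerol buffer for 30 min at room temperature before washing, 0.1% formaldehyde crosslinking, proximity ligation (BsaI/T4 ligase, 1 h, 37 °C), PCR and Illumina NextSeq500 sequencing.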
# [2] = molecular target: T2, ELK1 (Homo sapiens, UniProt P19419 1-428); conditions: protein: recombinant; tags: N-terminal GST; dsDNA, one strand shown
# T2 sequence: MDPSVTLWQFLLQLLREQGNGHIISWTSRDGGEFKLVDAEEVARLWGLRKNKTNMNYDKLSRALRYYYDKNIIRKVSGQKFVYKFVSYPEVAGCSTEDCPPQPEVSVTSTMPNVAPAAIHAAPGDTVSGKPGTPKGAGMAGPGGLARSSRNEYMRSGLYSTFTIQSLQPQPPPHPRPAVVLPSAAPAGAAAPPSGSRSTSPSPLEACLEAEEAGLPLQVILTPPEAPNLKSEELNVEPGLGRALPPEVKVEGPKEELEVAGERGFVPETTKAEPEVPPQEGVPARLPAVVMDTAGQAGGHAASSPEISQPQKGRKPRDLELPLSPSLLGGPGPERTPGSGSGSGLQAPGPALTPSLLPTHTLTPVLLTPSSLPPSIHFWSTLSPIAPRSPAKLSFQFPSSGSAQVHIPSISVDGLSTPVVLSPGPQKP
# Procedure, shortened: as §1
# [3] = molecular target: T3, GABPA (Homo sapiens, UniProt Q06546 1-454); conditions: protein: recombinant; tags: N-terminal GST; dsDNA, one strand shown
# T3 sequence: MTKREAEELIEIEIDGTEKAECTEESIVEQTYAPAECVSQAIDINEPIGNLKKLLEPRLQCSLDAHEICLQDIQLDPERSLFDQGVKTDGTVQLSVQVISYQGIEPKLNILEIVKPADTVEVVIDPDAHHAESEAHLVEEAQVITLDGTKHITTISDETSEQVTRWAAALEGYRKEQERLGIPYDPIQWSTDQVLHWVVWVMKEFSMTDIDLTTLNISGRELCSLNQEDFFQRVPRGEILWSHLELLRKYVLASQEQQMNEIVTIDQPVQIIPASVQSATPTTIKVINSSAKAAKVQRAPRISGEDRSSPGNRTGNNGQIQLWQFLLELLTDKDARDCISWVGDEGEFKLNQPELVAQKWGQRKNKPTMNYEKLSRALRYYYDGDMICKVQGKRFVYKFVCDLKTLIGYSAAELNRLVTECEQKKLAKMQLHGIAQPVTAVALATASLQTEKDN
# Procedure, shortened: as §1
# [4] = molecular target: T4, ERG (Homo sapiens, UniProt P11308 1-479); conditions: protein: recombinant; tags: N-terminal GST; dsDNA, one strand shown
# T4 sequence: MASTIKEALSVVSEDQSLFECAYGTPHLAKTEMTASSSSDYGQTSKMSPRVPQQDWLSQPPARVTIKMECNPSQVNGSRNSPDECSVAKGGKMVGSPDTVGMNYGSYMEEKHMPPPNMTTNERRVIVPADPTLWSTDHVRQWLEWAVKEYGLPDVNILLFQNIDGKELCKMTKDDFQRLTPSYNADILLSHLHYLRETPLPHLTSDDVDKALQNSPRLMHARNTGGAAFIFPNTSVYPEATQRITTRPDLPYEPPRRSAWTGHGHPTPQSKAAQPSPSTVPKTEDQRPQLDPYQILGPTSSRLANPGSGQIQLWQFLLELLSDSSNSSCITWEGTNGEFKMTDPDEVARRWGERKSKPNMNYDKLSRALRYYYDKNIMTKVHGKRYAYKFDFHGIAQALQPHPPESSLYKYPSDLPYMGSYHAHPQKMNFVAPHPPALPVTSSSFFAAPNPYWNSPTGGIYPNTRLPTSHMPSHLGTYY
# Procedure, shortened: as §1
# [5] = molecular target: ELF1 (Homo sapiens, UniProt P32519 1-619); conditions: protein: recombinant; tags: N-terminal GST; dsDNA, one strand shown
# Sequence of ELF1 (P32519 whole entry): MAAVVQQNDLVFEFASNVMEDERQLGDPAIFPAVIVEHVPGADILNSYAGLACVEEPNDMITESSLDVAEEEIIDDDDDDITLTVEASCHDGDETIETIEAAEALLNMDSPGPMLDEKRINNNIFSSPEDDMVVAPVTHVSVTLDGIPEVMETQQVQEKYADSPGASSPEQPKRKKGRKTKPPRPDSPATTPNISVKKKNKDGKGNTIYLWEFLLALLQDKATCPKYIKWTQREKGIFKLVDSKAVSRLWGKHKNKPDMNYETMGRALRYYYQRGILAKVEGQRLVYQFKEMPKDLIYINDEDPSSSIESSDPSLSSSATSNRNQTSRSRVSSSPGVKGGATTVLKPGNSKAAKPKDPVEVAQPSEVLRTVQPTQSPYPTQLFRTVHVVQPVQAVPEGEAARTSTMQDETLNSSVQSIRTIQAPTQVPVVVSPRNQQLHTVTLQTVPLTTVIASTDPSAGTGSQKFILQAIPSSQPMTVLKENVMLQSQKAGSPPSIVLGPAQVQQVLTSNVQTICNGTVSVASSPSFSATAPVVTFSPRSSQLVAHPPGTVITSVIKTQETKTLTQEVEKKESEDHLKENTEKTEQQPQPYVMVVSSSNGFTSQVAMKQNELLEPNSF
# Procedure, shortened: as §1
# [6] = molecular target: T5, EHF (Homo sapiens, UniProt Q9NZC4 1-300); conditions: protein: recombinant; tags: N-terminal GST; dsDNA, one strand shown
# T5 sequence: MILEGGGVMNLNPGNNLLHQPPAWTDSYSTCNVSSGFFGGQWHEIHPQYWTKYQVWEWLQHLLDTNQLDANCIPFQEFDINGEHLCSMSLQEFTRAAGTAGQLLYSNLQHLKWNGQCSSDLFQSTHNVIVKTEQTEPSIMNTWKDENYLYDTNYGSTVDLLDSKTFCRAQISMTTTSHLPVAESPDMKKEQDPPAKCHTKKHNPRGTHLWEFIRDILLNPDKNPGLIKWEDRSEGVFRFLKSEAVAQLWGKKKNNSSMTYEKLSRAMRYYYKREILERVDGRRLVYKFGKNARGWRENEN
# Procedure, shortened: as §1
# [7] = molecular target: SPI1 (Homo sapiens, UniProt P17947 1-270); conditions: protein: recombinant; tags: N-terminal GST; dsDNA, one strand shown
# Procedure, shortened: as §1
# [8] = molecular target: SPIB (Homo sapiens, UniProt Q01892 1-262); conditions: protein: recombinant; tags: N-terminal GST; dsDNA, one strand shown
# Sequence of SPIB (Q01892 whole entry): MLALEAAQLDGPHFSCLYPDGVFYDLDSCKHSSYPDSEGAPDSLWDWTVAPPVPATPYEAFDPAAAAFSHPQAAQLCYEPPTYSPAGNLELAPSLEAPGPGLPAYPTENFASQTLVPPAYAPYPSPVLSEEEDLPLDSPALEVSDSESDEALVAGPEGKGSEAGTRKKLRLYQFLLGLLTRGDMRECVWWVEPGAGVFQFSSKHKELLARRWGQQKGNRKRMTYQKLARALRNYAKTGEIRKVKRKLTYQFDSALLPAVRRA
# Procedure, shortened: as §1
# [9] = molecular target: T6, ELK3 (Homo sapiens, UniProt P41970 1-407); conditions: protein: recombinant; tags: N-terminal GST; dsDNA, one strand shown
# T6 sequence: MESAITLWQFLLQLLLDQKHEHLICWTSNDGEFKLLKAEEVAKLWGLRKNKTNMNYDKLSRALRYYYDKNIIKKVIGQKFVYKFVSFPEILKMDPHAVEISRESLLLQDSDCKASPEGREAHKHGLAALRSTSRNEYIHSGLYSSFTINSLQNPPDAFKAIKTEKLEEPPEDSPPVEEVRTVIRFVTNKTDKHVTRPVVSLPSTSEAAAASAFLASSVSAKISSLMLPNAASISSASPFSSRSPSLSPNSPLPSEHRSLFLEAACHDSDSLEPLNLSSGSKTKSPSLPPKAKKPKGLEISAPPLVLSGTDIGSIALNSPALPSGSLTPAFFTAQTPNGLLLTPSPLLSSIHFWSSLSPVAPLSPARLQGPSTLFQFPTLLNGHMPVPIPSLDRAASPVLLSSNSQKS
# Procedure, shortened: as §1
# [10] = molecular target: T7, FEV (Homo sapiens, UniProt Q99581 1-238); conditions: protein: recombinant; tags: N-terminal GST; dsDNA, one strand shown
# T7 sequence: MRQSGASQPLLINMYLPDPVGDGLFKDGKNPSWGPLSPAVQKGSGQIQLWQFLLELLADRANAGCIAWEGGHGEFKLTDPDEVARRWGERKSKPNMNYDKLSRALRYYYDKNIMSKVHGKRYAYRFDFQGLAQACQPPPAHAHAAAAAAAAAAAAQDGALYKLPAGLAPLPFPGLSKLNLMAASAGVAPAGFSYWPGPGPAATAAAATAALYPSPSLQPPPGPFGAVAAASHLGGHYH
# Procedure, shortened: as §1
# [11] = molecular target: ETV5 (Homo sapiens, UniProt P41161 1-510); conditions: protein: recombinant; tags: N-terminal GST; dsDNA, one strand shown
# Sequence of ETV5 (P41161 whole entry): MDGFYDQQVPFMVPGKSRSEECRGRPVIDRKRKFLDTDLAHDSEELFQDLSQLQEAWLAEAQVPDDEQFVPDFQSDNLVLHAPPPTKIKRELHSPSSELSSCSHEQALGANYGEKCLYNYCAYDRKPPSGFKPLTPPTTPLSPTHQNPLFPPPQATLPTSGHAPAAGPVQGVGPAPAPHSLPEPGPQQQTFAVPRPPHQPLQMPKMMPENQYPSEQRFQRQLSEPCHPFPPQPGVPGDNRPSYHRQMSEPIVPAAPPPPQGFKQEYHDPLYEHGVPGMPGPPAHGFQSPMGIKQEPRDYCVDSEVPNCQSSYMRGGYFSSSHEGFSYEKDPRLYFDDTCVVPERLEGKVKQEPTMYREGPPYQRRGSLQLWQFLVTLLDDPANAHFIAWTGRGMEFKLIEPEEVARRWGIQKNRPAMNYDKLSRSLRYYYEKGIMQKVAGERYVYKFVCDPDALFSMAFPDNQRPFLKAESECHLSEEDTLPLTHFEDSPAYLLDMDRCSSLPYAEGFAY
# Procedure, shortened: as §1
# [12] = molecular target: HSF1 (Homo sapiens, UniProt Q00613 1-529); conditions: protein: recombinant; tags: N-terminal GST; chain copies: 3; dsDNA, one strand shown
# Sequence of HSF1 (Q00613 whole entry): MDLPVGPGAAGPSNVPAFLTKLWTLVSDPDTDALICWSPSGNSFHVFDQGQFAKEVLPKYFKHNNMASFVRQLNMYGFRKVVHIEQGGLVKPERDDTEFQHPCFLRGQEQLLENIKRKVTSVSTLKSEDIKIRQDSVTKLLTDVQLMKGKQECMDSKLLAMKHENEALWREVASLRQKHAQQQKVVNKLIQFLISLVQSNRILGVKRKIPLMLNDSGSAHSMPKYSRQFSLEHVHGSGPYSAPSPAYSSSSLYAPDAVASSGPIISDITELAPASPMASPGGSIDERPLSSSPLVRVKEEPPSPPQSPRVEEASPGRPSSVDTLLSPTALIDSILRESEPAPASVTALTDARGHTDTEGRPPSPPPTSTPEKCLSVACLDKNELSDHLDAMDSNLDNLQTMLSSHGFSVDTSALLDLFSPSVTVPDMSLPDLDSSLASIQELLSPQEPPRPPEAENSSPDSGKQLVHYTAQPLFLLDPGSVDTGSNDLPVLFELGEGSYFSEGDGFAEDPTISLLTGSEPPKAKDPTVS
# Procedure, shortened: as §1
# [13] = molecular target: T8, SPIC (Homo sapiens, UniProt Q8N5J4 1-248); conditions: protein: recombinant; tags: N-terminal GST; dsDNA, one strand shown
# T8 sequence: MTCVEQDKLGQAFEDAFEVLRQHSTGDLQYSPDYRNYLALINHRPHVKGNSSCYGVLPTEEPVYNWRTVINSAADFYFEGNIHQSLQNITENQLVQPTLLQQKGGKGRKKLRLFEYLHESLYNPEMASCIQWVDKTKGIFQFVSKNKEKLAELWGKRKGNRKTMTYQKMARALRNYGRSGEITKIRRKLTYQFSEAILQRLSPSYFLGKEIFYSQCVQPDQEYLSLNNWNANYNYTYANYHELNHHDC
# Procedure, shortened: as §1
# [14] = molecular target: ELF4 (Homo sapiens, UniProt Q99607 1-663); conditions: protein: recombinant; tags: N-terminal GST; dsDNA, one strand shown
# Sequence of ELF4 (Q99607 whole entry): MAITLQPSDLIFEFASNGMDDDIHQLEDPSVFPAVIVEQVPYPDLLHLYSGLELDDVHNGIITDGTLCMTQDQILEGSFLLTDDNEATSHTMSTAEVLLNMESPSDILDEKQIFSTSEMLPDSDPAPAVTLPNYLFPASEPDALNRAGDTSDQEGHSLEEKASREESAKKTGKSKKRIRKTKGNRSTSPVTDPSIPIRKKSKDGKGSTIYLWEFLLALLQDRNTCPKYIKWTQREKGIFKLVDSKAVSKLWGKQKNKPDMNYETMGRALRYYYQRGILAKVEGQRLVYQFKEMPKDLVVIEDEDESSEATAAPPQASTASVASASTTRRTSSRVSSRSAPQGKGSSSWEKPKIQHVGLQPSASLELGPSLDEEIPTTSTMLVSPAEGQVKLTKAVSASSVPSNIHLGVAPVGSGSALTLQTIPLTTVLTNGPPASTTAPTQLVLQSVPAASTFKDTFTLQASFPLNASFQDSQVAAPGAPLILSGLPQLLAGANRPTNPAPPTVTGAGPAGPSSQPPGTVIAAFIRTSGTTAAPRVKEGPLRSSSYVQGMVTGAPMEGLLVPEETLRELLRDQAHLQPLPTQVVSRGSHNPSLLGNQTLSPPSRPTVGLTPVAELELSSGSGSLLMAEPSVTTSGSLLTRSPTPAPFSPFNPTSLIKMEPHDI
# Procedure, shortened: as §1
# [15] = molecular target: T9, ELK4 (Homo sapiens, UniProt P28324-2 1-405); conditions: protein: recombinant; tags: N-terminal GST; dsDNA, one strand shown
# T9 sequence: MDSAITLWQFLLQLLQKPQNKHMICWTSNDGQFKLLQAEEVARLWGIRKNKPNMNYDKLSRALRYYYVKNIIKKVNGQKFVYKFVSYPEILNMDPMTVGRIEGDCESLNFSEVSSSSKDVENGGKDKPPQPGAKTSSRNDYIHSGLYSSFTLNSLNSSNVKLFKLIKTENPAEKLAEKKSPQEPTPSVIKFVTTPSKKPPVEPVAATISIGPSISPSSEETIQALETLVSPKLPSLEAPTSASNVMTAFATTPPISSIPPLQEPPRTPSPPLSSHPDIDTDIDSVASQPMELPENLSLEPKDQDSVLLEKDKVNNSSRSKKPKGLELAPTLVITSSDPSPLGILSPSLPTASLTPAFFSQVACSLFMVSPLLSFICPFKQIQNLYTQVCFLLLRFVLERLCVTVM
# Procedure, shortened: as §1
# [16] = molecular target: T10, ETV2 (Homo sapiens, UniProt O00321 1-342); conditions: protein: recombinant; tags: N-terminal GST; dsDNA, one strand shown
# T10 sequence: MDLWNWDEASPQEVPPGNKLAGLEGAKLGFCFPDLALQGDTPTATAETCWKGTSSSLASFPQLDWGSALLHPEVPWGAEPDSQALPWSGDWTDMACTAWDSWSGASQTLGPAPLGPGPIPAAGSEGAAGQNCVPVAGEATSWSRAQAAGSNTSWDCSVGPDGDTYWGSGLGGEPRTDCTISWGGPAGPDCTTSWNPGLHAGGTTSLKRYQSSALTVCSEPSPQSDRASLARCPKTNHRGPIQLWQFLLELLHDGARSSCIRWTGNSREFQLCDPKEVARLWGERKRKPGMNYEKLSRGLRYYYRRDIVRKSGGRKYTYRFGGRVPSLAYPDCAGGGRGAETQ
# Procedure, shortened: as §1
# [17] = molecular target: T11, ELF3 (Homo sapiens, UniProt P78545 1-371); conditions: protein: recombinant; tags: N-terminal GST; dsDNA, one strand shown
# T11 sequence: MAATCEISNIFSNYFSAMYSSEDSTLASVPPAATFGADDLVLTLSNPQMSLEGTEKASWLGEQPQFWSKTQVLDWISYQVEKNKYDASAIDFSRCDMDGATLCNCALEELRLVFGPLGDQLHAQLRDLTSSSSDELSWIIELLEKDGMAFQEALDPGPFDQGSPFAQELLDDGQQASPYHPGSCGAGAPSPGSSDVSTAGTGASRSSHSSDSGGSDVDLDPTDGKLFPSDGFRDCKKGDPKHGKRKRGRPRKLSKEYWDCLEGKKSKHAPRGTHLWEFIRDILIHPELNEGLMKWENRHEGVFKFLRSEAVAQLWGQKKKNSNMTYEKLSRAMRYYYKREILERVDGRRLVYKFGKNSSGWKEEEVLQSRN
# Procedure, shortened: as §1
# [18] = molecular target: CRX (Homo sapiens, UniProt O43186 1-299); conditions: protein: recombinant; tags: N-terminal GST; dsDNA, one strand shown
# Sequence of CRX (O43186 whole entry): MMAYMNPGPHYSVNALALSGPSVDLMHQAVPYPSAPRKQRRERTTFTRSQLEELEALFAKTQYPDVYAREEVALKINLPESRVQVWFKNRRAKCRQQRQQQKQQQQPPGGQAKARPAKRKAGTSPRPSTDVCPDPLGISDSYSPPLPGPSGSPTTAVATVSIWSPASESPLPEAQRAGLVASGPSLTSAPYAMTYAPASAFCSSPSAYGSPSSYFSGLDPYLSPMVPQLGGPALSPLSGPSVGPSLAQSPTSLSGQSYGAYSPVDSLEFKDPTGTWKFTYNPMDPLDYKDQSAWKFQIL
# Procedure, shortened: as §1
# [19] = molecular target: ETV1 (Homo sapiens, UniProt P50549 1-477); conditions: protein: recombinant; tags: N-terminal GST; dsDNA, one strand shown
# Sequence of ETV1 (P50549 whole entry): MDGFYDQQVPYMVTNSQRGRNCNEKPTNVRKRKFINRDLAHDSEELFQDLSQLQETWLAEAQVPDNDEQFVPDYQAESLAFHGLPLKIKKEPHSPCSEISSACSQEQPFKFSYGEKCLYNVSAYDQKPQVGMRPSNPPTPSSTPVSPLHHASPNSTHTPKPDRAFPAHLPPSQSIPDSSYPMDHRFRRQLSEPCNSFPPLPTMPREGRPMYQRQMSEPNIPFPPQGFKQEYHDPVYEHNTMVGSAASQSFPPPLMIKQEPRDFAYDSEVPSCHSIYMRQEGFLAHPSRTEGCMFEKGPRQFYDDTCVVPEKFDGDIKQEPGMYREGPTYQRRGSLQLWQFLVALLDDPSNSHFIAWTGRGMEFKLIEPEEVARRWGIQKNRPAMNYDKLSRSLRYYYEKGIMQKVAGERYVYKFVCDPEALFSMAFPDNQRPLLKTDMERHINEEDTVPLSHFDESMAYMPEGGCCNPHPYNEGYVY
# Procedure, shortened: as §1
sequence,measurement,setting,value
GACTTC,binding signal,[1],"2.39 fold enrichment (6-mer frequency, TF over GST control)"
same,binding signal,[2],"2.65 fold enrichment (6-mer frequency, TF over GST control)"
same,binding signal,[3],"2.3 fold enrichment (6-mer frequency, TF over GST control)"
same,binding signal,[4],"2.84 fold enrichment (6-mer frequency, TF over GST control)"
same,binding signal,[5],"2.36 fold enrichment (6-mer frequency, TF over GST control)"
same,binding signal,[6],"2.51 fold enrichment (6-mer frequency, TF over GST control)"
same,binding signal,[7],"3.04 fold enrichment (6-mer frequency, TF over GST control)"
same,binding signal,[8],"2.51 fold enrichment (6-mer frequency, TF over GST control)"
same,binding signal,[9],"2.61 fold enrichment (6-mer frequency, TF over GST control)"
same,binding signal,[10],"3.36 fold enrichment (6-mer frequency, TF over GST control)"
same,binding signal,[11],"2.51 fold enrichment (6-mer frequency, TF over GST control)"
same,binding signal,[12],"1.23 fold enrichment (6-mer frequency, TF over GST control)"
same,binding signal,[13],"2.23 fold enrichment (6-mer frequency, TF over GST control)"
same,binding signal,[14],"2.28 fold enrichment (6-mer frequency, TF over GST control)"
same,binding signal,[15],"2.22 fold enrichment (6-mer frequency, TF over GST control)"
same,binding signal,[16],"2.35 fold enrichment (6-mer frequency, TF over GST control)"
same,binding signal,[17],"2.29 fold enrichment (6-mer frequency, TF over GST control)"
same,binding signal,[18],"1.12 fold enrichment (6-mer frequency, TF over GST control)"
same,binding signal,[19],"2.56 fold enrichment (6-mer frequency, TF over GST control)"

# Source: paper PMC7862700, “An all-to-all approach to the identification of sequence-specific readers for epigenetic DNA modifications on cytosine”
